The values that follow come from PubChem BioAssay (NCI).

The structures appear in SMILES notation. Compounds without any hit were thinned out: in the full panel of roughly 83,000, 20% have a hit.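 Single-dose data. Exposure time 48 hours. Values below 10 considered active.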 Unmarked numbers belong to inactive results. Calls of active or inactive are those of the source.

What all share (assay): NCI-60 one-dose screen, 48 h (100 = growth as untreated, 0 = no growth, -100 = all killed)
Holding throughout (settings): 10 µM

Assay [1] has as its system SK-MEL-2 melanoma.
Assay [2] concerns EKVX NSCLC.
Assay [3] relates to SN12C renal.
In assay [4] the test system is UO-31 renal.
The subject of assay [5] is ACHN renal.
The test system of assay [6] is CAKI-1 renal.
The test system of assay [7] is A498 renal.
Assay [8] deals with CCRF-CEM leukemia.
The subject of assay [9] is MOLT-4 leukemia.
In assay [10] the test system is SR leukemia.
The test system of assay [11] is RPMI-8226 leukemia.
Assay [12] relates to OVCAR-8 ovarian.
Assay [13] deals with OVCAR-5 ovarian.
In assay [14] the test system is OVCAR-4 ovarian.
The subject of assay [15] is SK-OV-3 ovarian.
The test system of assay [16] is IGROV1 ovarian.
Assay [17] concerns OVCAR-3 ovarian.
In assay [18] the test system is HS 578T breast.
Assay [19] concerns NCI/ADR-RES ovarian.

With `COc1cc2cc(Oc3ccc(NC(=O)c4ccccc4)cc3)c(C)nc2cc1OC`, the growth in assay [1] was 59.5%; in [2] it was 89.8%; in assay [3], 81%; in assay [4], 81.4%; in [5] it was 80.8%; in [6], 85.3%. Moreover, the growth in assay [7] was 89%; in assay [8], 101%; in assay [9], 89.9%; in assay [10], 70.2%; in [11], 96.8%; in [12], 22.7%. Moreover, the growth in assay [13] is 112%; in [14], 78.9%; in assay [15] it was 73.4%; in [16] it was 91.5%; in assay [17], 83.4%; in [18] it was 57.1%. Besides, the growth in assay [19] was 81.3%.
For `COc1cc2cc(Oc3ccc(NC(=O)Nc4ccc(Cl)c(C(F)(F)F)c4)cc3)c(C)nc2cc1OC`, the growth in [1] is -49.8% (active); in assay [2], 8.83% (active); in assay [3] it was 13.2%; in assay [4], -45.1% (active); in [5] it was 13.6%; in [6] it was -8.92% (active). In addition, the growth in [7] is 10.5%; in assay [8], -17.6% (active); in assay [9] it was -27.9% (active); in assay [10] it was -32.5% (active); in [11] it was -26.4% (active); in [12], 7.34% (active). Besides, the growth is 18% in assay [13]; 17.1% in assay [14]; -4.09% (active) in [15]; -7.69% (active) in assay [16]; -27.3% (active) in assay [17]; 2.5% (active) in assay [18]. Also, in assay [19], the growth was 2.01% (active).
For the compound `COc1cc2cc(Oc3ccc(NC(=O)Nc4ccc(C(F)(F)F)cc4)cc3)c(C)nc2cc1OC`, the growth was 76.7% in assay [1]; 75.7% in assay [2]; 72.2% in assay [3]; 87.6% in assay [4]; 56.1% in assay [5]; 70.4% in assay [6]. Moreover, the growth in assay [7] is 90.5%; in [8], 68.5%; in assay [9], 61.9%; in assay [10] it was 59.6%; in [11] it was 52.7%; in assay [12] it was 37.8%. In addition, the growth in assay [13] is 92.9%; in assay [14], 49%; in assay [15], 38.8%; in assay [16], 71.9%; in [17] it was 67%; in [18] it was 70.9%. Further, in assay [19], the growth is 64.1%.
As to `COc1cc2cc(Oc3ccc(NC(=O)Nc4cccc(C(F)(F)F)c4)cc3)c(C)nc2cc1OC`, the growth in assay [1] was -35.8% (active); in assay [2], 15.4%; in [3], 17.2%; in assay [4] it was 11.3%; in [5], 11.2%; in [6], 9.13% (active). In addition, the growth in assay [7] is 21.7%; in assay [8], 6.41% (active); in assay [9], 0.812% (active); in assay [10], -6.62% (active); in assay [11], -5.94% (active); in [12] it was 8.32% (active). Moreover, the growth in assay [13] is 27.8%; in assay [15], 3.35% (active); in [16] it was 8.77% (active); in [17], -0.54% (active); in [18] it was 22.5%; in assay [19] it was 6.98% (active).
On to `CSc1nc2c(c(=O)n1C)CN(Cc1ccccc1)C(=O)CN2`, for which the growth in [1] is 86.3%; in [2], 86%; in assay [3] it was 97.7%; in assay [4], 78.3%; in [5], 96.4%; in assay [6], 88.6%. Moreover, the growth in assay [7] was 92.4%; in assay [8], 80.7%; in assay [9], 92.5%; in assay [10], -9.52% (active); in assay [11], 109%; in assay [12] it was 106%. Moreover, the growth was 94.4% in assay [13]; 91% in assay [14]; 99% in assay [15]; 97.6% in assay [16]; 98.6% in assay [17]; 101% in [18]. In addition, the growth in assay [19] is 85.5%.
With `C/C(=N\O)c1ccc(NC(=O)CSc2nnc(-c3ccccc3)n2-c2ccccc2)cc1`, the growth in assay [1] was 118%; in [2], 91.9%; in assay [3], 72.4%; in assay [4], 76.2%; in assay [5], 63.7%; in assay [6] it was 85.6%. For the same compound, the growth in [7] is 92.7%; in [8], 92%; in assay [9], 95.2%; in assay [10], 106%; in [11], 91.2%; in assay [12] it was 84.7%. Further, the growth in assay [13] was 86.2%; in [14], 87.3%; in assay [15], 39.3%; in [16], 76.7%; in [17] it was 81.4%; in assay [18] it was 62.5%. Further, the growth in assay [19] was 90.8%.
As to `CS(=O)(=O)c1nccc(-c2c(-c3cccc(OCc4ccccc4)c3)nc3sccn23)n1`, the growth in assay [1] is 103%; in [2], 92.5%; in assay [3], 76.2%; in assay [4], 3.7% (active); in assay [5], 95.9%; in assay [6], 44.2%. The growth in assay [7] is 72.5%; in assay [8] it was 52.5%; in [9] it was 26.5%; in assay [10] it was 37.9%; in assay [11], 81.6%; in [12] it was 92.7%. Also, the growth in assay [13] is 89.2%; in assay [14] it was 73.8%; in assay [15] it was 72.8%; in assay [16], 58.4%; in [17], 89.4%; in [18], 79.1%. For the same compound, in assay [19], the growth was 90.7%.
As for `N#Cc1cnn(C(=O)c2nn(-c3ccc(Cl)cc3)cc2O)c1N`, the growth in assay [1] is 1.93% (active); in [2], 1.5% (active); in assay [3] it was 26.5%; in assay [4] it was -3.61% (active); in [5] it was 11.4%; in assay [6], -34.4% (active). For the same compound, the growth in assay [7] is 48.6%; in assay [8], -10.1% (active); in assay [9], -14.4% (active); in assay [10], -35.5% (active); in assay [11] it was -37% (active); in [12], 10.1%. Further, the growth in assay [13] is 30.6%; in assay [14], 18.8%; in assay [15] it was 8.44% (active); in assay [16], 12.5%; in assay [17], -0.517% (active); in assay [18], 75.9%. The growth in assay [19] is 3.25% (active).
